Screening results: PubChem BioAssay, National Center for Advancing Translational Sciences (NCATS)
SKOV3 invasion – inhibitors of ovarian cancer cell adhesion and invasion in omental model | SKOV3ip1-GFP adhesion/invasion on 3D omental model, fluorescence | 0.1% of 46,000 active | Potency, µM (highest dose often 45.8 µM), without a hit: top-dose activity change, negative = inhibition, most hits filed as inhibitors | AID 1963576;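 also: potency is read from the fitted curve at half-maximal effect; plate controls were DMSO wells for no effect and tomatine positive control wells for full effect; nearly all actives have a fitted effect of over 65% in size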
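Primary human omental fibroblast/mesothelial 3D culture pre-formed 48 h. SKOV3ip1-GFP cells added with compounds (0.36-46 umol/L), incubated 2 h RT/16 h 37 C, fixed; GFP cells quantified at 488/509 nm.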
p53null 39C tox – p53 null cell cytotoxicity, nonpermissive temperature; H1299 p53-null (neo) cells, 39C, ATPlite viability, 24 h; Potency, µM (titrated, usually from 46.1 µM), without a hit: top-dose activity, negative = cell killing, hits mostly cytotoxic; 0.97% of 55,000 active;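 also: potency is read from the fitted curve at half-maximal effect; 0% = DMSO only and -100% = full killing by 100 µM tamoxifen; nearly all actives have a fitted effect of over 50% in size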
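Concentration-response (up to 46 uM) was run for 24 h at the nonpermissive 39C on H1299-p53A138V or H1299-neo cells. ATP content was measured with ATPlite luminescence. AC50 values were Hill-modeled after normalizing between DMSO and 100 uM tamoxifen killing.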
S16 F2sN tox – S16 Schwann cell cytotoxicity; S16 Pmp22-F2sN Schwann cells viability, CellTiter-Glo, 24 h; Potency, µM (titrated, usually from 57.5 µM), without a hit: at the highest dose activity change, negative = cytotoxicity, hits mostly cytotoxic; 0.48% of 43,000 active; AID 1508642; also: potency is read from the fitted curve at half-maximal effect; % is scaled to controls: 0 for no effect and ±100 for the full control effect; nearly all actives have a fitted effect of over 65% in size
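Used to flag compounds lowering reporter output through toxicity, this quantitative HTS measures ATP-based CellTiter-Glo luminescence in S16 Pmp22-F2sN Schwann cells after 24 h compound exposure at 37C.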
pS6 MEF inh – reduces mTORC1 signaling in Tsc2 and p53 null MEF cells; Tsc2-/- p53-/- MEF, phospho-rpS6 immunofluorescence/PI, 24 h; Potency, µM (doses to about 38.3 µM), for inactives: at the highest dose activity change, negative = inhibition, most hits filed as inhibitors; 0.78% of 44,000 active;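 also: potency is read from the fitted curve at half-maximal effect; plate controls were DMSO for no effect and rapamycin for full effect; nearly all actives have a fitted effect of over 50% in size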
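Read-out: phospho-S6 Alexa-488 intensity over PI intensity per well, scored as % active cells using thresholds from rapamycin (7.5 nM) and DMSO controls. Tsc2-/-, p53-/- MEFs exposed to compound for 24 h; PI cell count recorded as viability.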
PMP22 txn prim – modulators of PMP22 gene transcription in S16 Schwann cells; 2% of 43,000 active; AID 1508649; Potency, µM (highest dose often 57.5 µM), without a hit: top-dose activity change, negative = inhibition, usual class: inhibitors; S16 Pmp22-F2sN Schwann cells, FLuc/NLuc coincidence luminescence, 24 h; active = clear falling dose curves in both reporters; inconclusive = both reporters move, but less clearly or upward; inactive = either reporter flat; the % is the NLuc reporter signal; also: potency is read from the fitted curve at half-maximal effect; % is scaled to controls: 0 for no effect and ±100 for the full control effect
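Luminescent read-out of sequential FLuc and NLuc signals from a reporter embedded in the Pmp22 3' UTR of S16 Schwann cells, taken after 24 h compound exposure at 37C; compounds reducing both signals score as inhibitors of expression.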
p53null 32C tox – p53 null cell cytotoxicity, permissive temperature; Potency, µM (series often up to 46.1 µM), without a hit: top-dose activity change, negative = cytotoxicity, actives largely listed as cytotoxic; 0.62% of 55,000 active; H1299-neo p53 null cells, ATP luminescence, 24 h, 32C;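 also: potency is read from the fitted curve at half-maximal effect; 0% = DMSO only and -100% = full killing by 100 µM tamoxifen; nearly all actives have a fitted effect of over 55% in size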
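Cells lacking p53 (H1299-neo) are plated at 600 per well and allowed to settle overnight at 37C. Test compounds (up to 46 uM) are added and held 24 hours at 32C, then ATP is quantified by luminescence.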
NLuc sat counter – inhibits NanoLuc at saturating substrate, PMP22 counter-screen; shares compounds with PMP22 txn prim; Secreted NLuc enzyme (filtered S16 cell medium), Nano-Glo luminescence; Potency, µM (highest dose often 57.5 µM), for the others: at the top dose activity change, negative = inhibition, most hits filed as inhibitors; 4% of 690 active; AID 1508638; also: potency is read from the fitted curve at half-maximal effect; % is scaled to controls: 0 for no effect and ±100 for the full control effect
NLuc Km ctr – NanoLuc inhibition at Km substrate, PMP22 artifact check | shares compounds with PMP22 txn prim | secreted NLuc enzyme, coelenterazine luminescence, Km conditions | Potency, µM (highest dose often 57.5 µM), for the others: at the highest dose activity change, negative = inhibition, most hits filed as inhibitors | 5% of 690 active | AID 1508639; also: potency is read from the fitted curve at half-maximal effect; % is scaled to controls: 0 for no effect and ±100 for the full control effect
FLuc ctr PMP22 – inhibits firefly luciferase, PMP22 counter-screen. shares compounds with PMP22 txn prim. purified P. pyralis FLuc, luminescence, 10 min. Potency, µM (top dose mostly 57.5 µM), inactives show at the highest dose activity, negative = inhibition, hits mostly inhibitors. 690 tested, under 10 active; also: % of control where 0% means no effect
Target sequence (P08659 whole entry, looked up): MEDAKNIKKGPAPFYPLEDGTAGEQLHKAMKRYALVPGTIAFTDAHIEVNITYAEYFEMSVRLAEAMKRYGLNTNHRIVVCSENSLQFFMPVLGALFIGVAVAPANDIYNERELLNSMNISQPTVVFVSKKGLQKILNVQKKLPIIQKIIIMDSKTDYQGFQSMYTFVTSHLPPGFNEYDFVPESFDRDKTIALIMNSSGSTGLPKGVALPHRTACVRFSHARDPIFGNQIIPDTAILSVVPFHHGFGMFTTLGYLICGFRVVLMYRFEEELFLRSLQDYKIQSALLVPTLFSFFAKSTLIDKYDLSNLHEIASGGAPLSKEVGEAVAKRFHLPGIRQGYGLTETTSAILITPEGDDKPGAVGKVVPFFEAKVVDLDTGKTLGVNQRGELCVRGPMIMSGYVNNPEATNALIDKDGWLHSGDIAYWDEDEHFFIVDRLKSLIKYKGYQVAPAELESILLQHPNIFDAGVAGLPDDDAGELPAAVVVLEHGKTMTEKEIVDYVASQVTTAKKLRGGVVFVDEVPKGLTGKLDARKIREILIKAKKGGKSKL
S16 viab conf – confirmation of cytotoxicity in S16 Pmp22-F2sN Schwann cells (luciferase reporters placed in the Pmp22 gene). AID 1508641. Potency, µM (doses to about 57.5 µM), without a hit: top-dose activity change, negative = viability loss, usual class: cytotoxic. 7% of 690 active. shares compounds with PMP22 txn prim. S16 Schwann cells viability, CellTiter-Glo ATP luminescence, 24 h; also: potency is read from the fitted curve at half-maximal effect; % is scaled to controls: 0 for no effect and ±100 for the full control effect
PMP22 txn cnf – PMP22 transcription modulation, confirmatory. shares compounds with PMP22 txn prim. S16 Schwann cells Pmp22-F2sN, dual luciferase, 24 h. Potency, µM (top dose mostly 57.5 µM), for inactives: at the top dose activity change, negative = inhibition, hits mostly inhibitors. 22% of 690 active. AID 1508646; active = clear falling dose curves in both reporters; inconclusive = both reporters move, but less clearly or upward; inactive = either reporter flat; the % is the FLuc reporter signal; also: potency is read from the fitted curve at half-maximal effect
PMP22 HiBiT cnf – confirmation of modulators of rat PMP22 protein expression | shares compounds with PMP22 txn prim | S16 Schwann cells Pmp22-HiBiT, luminescence, 48 h | Potency, µM (titrated, usually from 27.9 µM), for the others: at the highest dose activity change, negative = inhibition, actives largely listed as inhibitors | 95 tested, under 10 active
Target sequence (P25094 whole entry, looked up): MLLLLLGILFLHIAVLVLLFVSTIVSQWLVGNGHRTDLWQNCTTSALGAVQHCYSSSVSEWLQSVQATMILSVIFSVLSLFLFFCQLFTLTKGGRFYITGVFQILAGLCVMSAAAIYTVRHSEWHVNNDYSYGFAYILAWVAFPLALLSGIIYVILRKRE
* hit, by the source's call; i = inactive; ? = inconclusive; · = no result given; [ ] = another dose, or the depositor's remark. An excerpt weighted towards active compounds, which were near 3% of everything screened. Unless noted, calls follow the shape of the dose curve; as a rule, active = well fitted curve in the direction sought with a large enough effect; inconclusive = small, poorly fitted or top-dose-only effect, or another doubt; inactive = no such curve, though single readings can be large; an effect the other way counts as inactive or inconclusive.

SMILES	SKOV3 invasion	p53null 39C tox	S16 F2sN tox	pS6 MEF inh	PMP22 txn prim	p53null 32C tox	NLuc sat counter	NLuc Km ctr	FLuc ctr PMP22	S16 viab conf	PMP22 txn cnf	others
Cc1ccc(OCc2ccc(-c3nc(C#N)c(N4CCC(C)CC4)o3)o2)cc1	5.2%	-14.0%	1.5%	1.9%	?	-10.0%	·	·	·	·	·
CCOCCc1nn2c(=O)cc(COC(=O)c3ccccc3NC(=O)c3ccccc3F)nc2s1	1.8%	3.2%	4.6%	0.0%	?	-4.0%	-5.4%	-1.4%	0.6%	-1.8%	-20.5%
C[C@H](CCC(=O)O)[C@H]1CC[C@H]2[C@@H]3[C@H](O)C[C@@H]4C[C@H](O)CC[C@]4(C)[C@@H]3CC[C@]12C	3.2%	·	·	·	·	·	·	·	·	·	·
Cc1ccccc1C(C(=O)NC1CCCC1)N(C(=O)Cn1cnc2ccccc21)c1cccc(F)c1 (configuration not stated)	-9.7%	·	·	·	·	·	·	·	·	·	·
c1cc(N[C@@H]2CCNC2)nc(-c2cnc3ccc(-c4cn[nH]c4)cn23)c1	3.3%	·	·	·	·	·	·	·	·	·	·
O=C(Nc1ccc(Br)cc1F)N1CC=C(c2c[nH]c3ccccc23)CC1	i	24.8%	-10.1%	-0.1%	?	14.8%	-12.6%	?	-11.8%	10.0%	-17.4%
COC(=O)c1ccccc1NC(=O)CSc1c2c(nc3ccc(Cl)cc13)CCCC2	5.0%	-7.1%	16.8%	-0.1%	17.8µM*	22.4%	-14.7%	4.0%	6.3%	?	?
CCOC(=O)c1ccc(N2C(=O)c3[nH]nc(-c4ccc(C)cc4)c3C2c2ccc(O)c(OCC)c2)cc1 (configuration not stated)	0.3%	27.8%	-20.2%	0.6%	12.7µM*	26.9%	-11.7%	-13.3%	-2.8%	?	?	PMP22 HiBiT cnf=-17.1%
CCc1c(O)cc(O)c(C(=O)c2ccc(OCCN3CCOCC3)c(OC)c2)c1CC(=O)N(CCOC)CCOC	14.3%	·	·	·	·	·	·	·	·	·	·
COc1ccccc1Nc1c2c(nc3ccc(NC(=O)/C=C/c4cccc(OC)c4OC)cc13)CCCC2	-14.3%	?	25.1µM*	4.14µM*	10.6µM*	-9.9%	-5.7%	3.6%	2.3%	?	7.74µM*	PMP22 HiBiT cnf=38.4%
CCOC(=O)c1ccc(N2C(=O)c3n[nH]c(C)c3C2c2ccc(CC)cc2)cc1 (configuration not stated)	i	10.0%	25.4%	6.9%	0.3%	8.1%	·	·	·	·	·
COc1ccccc1Nc1c2c(nc3ccc(NC(=O)c4cccc(F)c4)cc13)CCCC2	?	10µM*	?	?	10µM*	?	-27.2%	-10.9%	-2.2%	13.7µM*	11.5µM*
Cc1ccc2c(c1)C(=O)C(=O)N2Cc1ccc(OCCC(C)C)cc1	?	?	-12.3%	-12.8%	4.59µM*	20.1%	-10.5%	1.1%	-8.2%	-6.2%	11.5µM*
CN(C)c1ccc(C(=O)NCCCCCCC(=O)NO)cc1	16.1%	·	·	·	·	·	·	·	·	·	·
COc1ccc(CCNC(=O)c2ccc(Cn3c(=O)c4ccccc4n(Cc4cccc(Cl)c4)c3=O)cc2)cc1OC	118.1%	20.1%	6.7%	12.1%	?	14.8%	-15.5%	3.4%	0.7%	3.2%	2.7%
CC(=O)c1ccc(NS(=O)(=O)c2ccc(-c3cnc(C4CC4)o3)cc2)cc1	i	0.2%	6.0%	-1.5%	-2.6%	?	·	·	·	·	·
COc1ccc(-c2ccc3c(N4CCOC[C@H]4C)nc(N4CCOC[C@H]4C)nc3n2)cc1CO	-14.6%	·	·	·	·	·	·	·	·	·	·
Cn1c(=O)oc2cc(S(=O)(=O)N3CCCC(C(=O)N4CCN(c5ccc(Cl)cc5)CC4)C3)ccc21 (configuration not stated)	i	-7.9%	?	-2.1%	5.12µM*	-6.5%	?	5.1%	2.3%	-22.3%	15.1µM*	PMP22 HiBiT cnf=?
Cc1ccc(CNS(=O)(=O)c2ccc(-c3cnc(C4CC4)o3)cc2)cc1	i	8.3%	-24.8%	1.5%	?	1.5%	·	·	·	·	·
Cc1ccc(C)c(N2CCN(C(=O)c3ccc(Nc4nc5ccccc5n5nnnc45)cc3)CC2)c1	12.7%	-7.2%	-27.7%	?	-36.7%	-5.1%	·	·	·	·	·
CCOc1ccc(CN2C(=O)C(=O)c3cccc(C)c32)cc1OC	-5.1%	20µM*	14.0%	-21.5%	11.3µM*	-0.6%	?	?	-12.9%	-11.5%	?
Cc1ccccc1OCC(=O)Nc1ccccc1C(=O)OCc1cc(=O)n2nc(C3CC3)sc2n1	-0.3%	6.2%	5.5%	4.3%	2.53µM*	4.4%	-7.8%	3.8%	-1.1%	-3.1%	-19.8%
COc1ccc(NC(=O)CSc2c3c(nc4ccc(Cl)cc24)CCCC3)cc1Cl	-11.7%	21.2%	?	1.3%	18.9µM*	12.2%	?	?	5.8%	?	?
CCOc1ccc(C(=O)N2CCc3cc(OC)c(OC)cc3C2COc2ccc3c(C)cc(=O)oc3c2)cc1OCC (configuration not stated)	-1.9%	-0.5%	-2.5%	-1.8%	13.4µM*	12.2%	-6.6%	4.9%	4.5%	1.1%	-33.8%
COc1ccc(C(=O)/C=C/c2cn(CC(O)CN(CC(C)C)CC(C)C)c3ccccc23)cc1 (configuration not stated)	i	-1.3%	-2.5%	-9.6%	?	-7.2%	·	·	·	·	·
O=S(=O)(NCCc1csc2nc(-c3ccc(Cl)cc3)nn12)c1ccc(Oc2ccccc2)cc1	i	10.0%	-5.1%	0.8%	12.6µM*	-7.4%	1.1%	4.6%	-0.6%	-3.3%	?
CCOc1ccc(C(=O)Nc2ccc3nc(SCCOc4ccccc4)sc3c2)cc1	3.7%	-2.6%	10.3%	-4.4%	10.6µM*	-10.2%	-2.5%	1.7%	4.0%	-10.6%	-40.3%
